# Data taken from PubChem BioAssay (EPA / NIEHS).
# Results filed as inconclusive are left out. Active and inactive are the calls of the source. The calls were made as follows: active = hit-call score of the fitted dose curve at least 0.9, where 1 is the maximum; inconclusive = response in the unintended direction; inactive = score below 0.9.
# Test: ACEA_ER_80hr: ACEA Biosciences xCELLigence Real-Time Cell Analysis on Estrogen Receptor Agonism for Proliferation (AID 2282667)
# Details: T47D proliferation, impedance (xCELLigence), 80 h
# Method in brief: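 Impedance readout (RT-CES) of T47D proliferation at 80 h post-dose; gain of signal vs DMSO baseline. Compounds: 8 conc, 1:4 serial, top 100 uM final, ≤0.5% DMSO; biological duplicate.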
SMILES,outcome,AC50
N#CCc1ccc(Cl)cc1,inactive,
CNC,inactive,
Nc1cccc2ccccc12,inactive,
N#CN=C(N)N,inactive,
CC(C)C1CCC(Cc2ccc(Cl)cc2)C1(O)Cn1cncn1 (stereo not drawn),inactive,
CCN(CC)C(=O)Cl,inactive,
CC(=O)C=C(C)C,,10.8 µM (active)
O=C(NCO)NCO,inactive,
CC(C)CCCCCCOC(=O)c1ccccc1C(=O)OCCCCCCC(C)C,inactive,
ClCCBr,inactive,
N#Cc1ccccn1,inactive,
CCC(C)c1cccc(C(C)CC)c1O (stereo not drawn),inactive,
CCCCC(CC)CO[N+](=O)[O-] (stereo not drawn),inactive,
COC(=O)c1sccc1S(=O)(=O)NC(=O)Nc1nc(C)nc(OC)n1,inactive,
O=C(Cl)c1ccc(Cl)cc1,inactive,
COc1cccc(C=O)c1,inactive,
CCOP(OCC)OCC,inactive,

SMILES,outcome,AC50
Oc1c(I)cc(I)cc1I,inactive,
CCC1(c2ccc(N)cc2)CCC(=O)NC1=O (stereo not drawn),inactive,
CCSC(C)CC1CC(=O)C(C(CC)=NOC/C=C/Cl)=C(O)C1 (stereo not drawn),inactive,
Clc1ccc(C2(Cn3cncn3)CC(Br)CO2)c(Cl)c1 (stereo not drawn),inactive,
O=[N+]([O-])c1c(Cl)c(Cl)cc(Cl)c1Cl,inactive,
Nc1cccc(Cl)c1,inactive,
CCc1ccccc1N,inactive,
COC[C@H](C)N(C(=O)CCl)c1c(C)csc1C,inactive,
O=C1C(Cl)=C(Cl)C(=O)c2ccccc21,inactive,
C=C(C)C#N,inactive,
CCOC(=O)CP(=O)(OCC)OCC,inactive,
O=[N+]([O-])c1ccc2c3c(cccc13)CC2,inactive,
COP(=S)(OC)Oc1ccc(Sc2ccc(OP(=S)(OC)OC)cc2)cc1,,0.0233 µM (active)
Fc1ccc(C2(Cn3cncn3)OC2c2ccccc2Cl)cc1 (stereo not drawn),inactive,
C=CC(=O)N(C)C,inactive,
CCOC(=O)/C=C(C)/C=C/C[C@@H](C)CCCC(C)C,inactive,
